# Choline anaer gr = growth inhibitors of anaerobic choline-fed gram-negatives, minimal medium, absorbance | Gram-negative bacterium anaerobic choline minimal medium; hits give low values | calls only | 55,000 compounds, 0.2% hits; call rule not given here
# An asterisk follows results filed as active; i = inactive; + = active, no number. The full list was thinned out, with hits kept by preference.
SMILES,Choline anaer gr
CN1CCN(c2nc3ccccc3nc2Cl)CC1,i
CN1CCc2cccc(Cl)c2CC1,+
C[C@@H]1O[C@@H](O[C@@H]2C[C@@H](O)[C@]3(CO)[C@H]4[C@H](O)C[C@]5(C)[C@@H](C6=CC(=O)OC6)CC[C@]5(O)[C@@H]4CC[C@]3(O)C2)[C@H](O)[C@H](O)[C@H]1O,i
O=C1[C@@H]2CCCN2[C@@H](c2ccccc2F)N1c1ccccn1,i
O=C(Nc1nccs1)c1cccn(Cc2cccc(Cl)c2)c1=O,i
CN1C2CCC1CC(OC(c1ccc(F)cc1)c1ccc(F)cc1)C2 (stereo unspecified),+
C[C@]12CCC3C4CCC(=O)C=C4CCC3C1CCC2O (stereo partly specified),i
CN1[C@@H]2CC[C@H]1CC(OC1c3ccccc3CCc3ccccc31)C2 (stereo partly specified),i
Fc1ccc(C(OCCN2CCN(CCCc3ccccc3)CC2)c2ccc(F)cc2)cc1,i
CNC1CC(c2ccc(Cl)c(Cl)c2)c2ccccc21 (stereo unspecified),i

# Screening data deposited in PubChem BioAssay by ICCB-Longwood Screening Facility, Harvard Medical School.
